Experimental data: PubChem BioAssay (Tox21)
Records with an inconclusive call do not appear. The source made the active and inactive calls. The call rests on the fitted dose curve; in most records, active means well fitted cell-killing curve with a large enough effect in the repeat runs (not every such curve was filed as active); inconclusive means weak or mixed curves, or effect the other way; inactive means no such curve, though single readings can be large or run the other way.

experiment: qHTS assay to identify small molecule antagonists of the estrogen related receptor signaling pathway with the pleiotropic PPARgamma coactivator (PGC) from Tox21 10K library - cell viability counter screen (AID 1224840); settings: PGC/ERR reporter cells viability, CellTiter-Fluor, 17.5 h; series mostly up to 92.4 µM; further: nearly all actives have a fitted effect of over 40% in size
Procedure, shortened: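 Step one, plate 2,000 PGC/ERR cells per well; step two, incubate 6 h at 37 C/5% CO2; step three, pin-transfer compounds; step four, incubate 17.5 h; step five, add CellTiter-Fluor and read fluorescence after 30 min.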

| Structure (SMILES) | outcome |
| --- | --- |
| CC(=O)c1ccc2ccccc2c1 | inactive |
| CCCCc1nc(Cl)c(CO)n1Cc1ccc(-c2ccccc2-c2nn[nH]n2)cc1 | inactive |
| CC1=CC(=O)[C@H]2C[C@@H]1C2(C)C | inactive |
| O=C(O)c1cn(C2CC2)c2cc(N3CCNCC3)c(F)cc2c1=O | inactive |
| CO/N=C(\C(=O)N[C@@H]1C(=O)N2C(C(=O)O)=C(CSc3nc(=O)c(O)nn3C)CS[C@H]12)c1csc(N)n1 | inactive |
| O=S(=O)(O)c1cccc2ccccc12 | inactive |
| COc1ccc2cc1Oc1cc3c(cc1OC)CC[N+](C)(C)[C@H]3Cc1ccc(cc1)Oc1c(OC)c(OC)cc3c1[C@@H](C2)[N+](C)(C)CC3 | inactive |
| CCCC(C)C(=O)OCC (stereo unspecified) | inactive |
| CC(=O)OCC(=O)[C@@]1(O)[C@H](C)C[C@H]2[C@@H]3CCC4=CC(=O)C=C[C@]4(C)[C@@]3(F)[C@@H](O)C[C@@]21C | inactive |
| Nc1ccccn1 | inactive |
| O=C(CO)[C@@H](O)[C@H](O)[C@@H](O)CO | inactive |
| CCC(C)(CN(C)C)OC(=O)c1ccccc1 (stereo unspecified) | inactive |
| O=C(O)CNC(=O)c1ccc(CO)o1 | inactive |
| Cc1ccc(C(=O)Nc2ccc(S(=O)(=O)O)c3cc(S(=O)(=O)O)cc(S(=O)(=O)O)c23)cc1NC(=O)c1cccc(NC(=O)Nc2cccc(C(=O)Nc3cc(C(=O)Nc4ccc(S(=O)(=O)O)c5cc(S(=O)(=O)O)cc(S(=O)(=O)O)c45)ccc3C)c2)c1 | inactive |
| COc1ccnc(CS(=O)c2nc3cc(OC(F)F)ccc3[nH]2)c1OC (stereo unspecified) | inactive |
| NC(CCC(=O)O)C(=O)O (stereo unspecified) | inactive |
